This is a sample that favours compounds with a hit; in the whole collection about 2.4% have one here.
FPRL1 ligand = binds the human formylpeptide receptor-like-1 FPRL1 | 0.3% of 24,000 active | P25090 | inhibition, % (no concentration beside the values) | FPRL1-expressing cells, fluorescent ligand binding inhibition, flow cytometry;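 further: 0% = buffer alone and 100% = receptor blocker peptide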
VLA-4 allo ag = allosterically activates the human VLA-4 integrin; P13612; Jurkat cells, LDV-FITC binding, flow cytometry; activation, % at 10 µM (by protocol); 24,000 tested, under 10 active; AID 528;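 active means fluorescent ligand binding to cells raised by more than 40% of the manganese-induced maximum; inconclusive means compound's own fluorescence above 85% of the ligand control signal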;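 further: 0% = ligand binding without compound and 100% = manganese-stimulated maximal binding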
Autofluor Jurkat = autofluorescence counter-screen for VLA-4 integrin assays | fluorescence ratio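 (tested at 10 µM compound in the well)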 | Jurkat cells, compound autofluorescence, flow cytometry; active compounds read high; 1 = vehicle-only cell background | 0.61% of 24,000 active;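 active means fluorescence ratio above 2.44, which is 1 plus 3 SD of all ratios; inconclusive means signal too bright to measure linearly, ratio around 10 or more; inactive means fluorescence ratio below 2.44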;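 further: green fluorescence of cells measured with 488 nm excitation and 530 nm emission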
FPR binder = human FPR ligand, with FPRL1 counter-screen. inhibition, % (no concentration beside the values). FPR-expressing cells, fluorescent ligand binding, flow cytometry. P21462. 0.74% of 24,000 active. AID 440;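 further: 0% = buffer wells and 100% = receptor blocker peptide wells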
Target sequence (P21462 whole entry, looked up): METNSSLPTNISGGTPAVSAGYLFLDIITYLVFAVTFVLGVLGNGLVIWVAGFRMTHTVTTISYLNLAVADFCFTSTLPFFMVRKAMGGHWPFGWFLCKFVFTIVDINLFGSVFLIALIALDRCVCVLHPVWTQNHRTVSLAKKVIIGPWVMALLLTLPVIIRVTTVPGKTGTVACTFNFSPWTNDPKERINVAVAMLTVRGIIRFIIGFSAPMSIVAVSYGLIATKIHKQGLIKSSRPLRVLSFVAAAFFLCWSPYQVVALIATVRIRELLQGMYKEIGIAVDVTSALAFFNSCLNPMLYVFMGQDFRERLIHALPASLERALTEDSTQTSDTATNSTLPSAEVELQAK
VLA-4 antagonist = inhibition of LDV-FITC ligand binding to human VLA-4 integrin; inhibition, % at 10 µM (by protocol); AID 529; Jurkat cells, LDV-FITC binding with Mn2+, flow cytometry; 100% = Mn2+-driven binding gain fully reversed; P13612; 0.2% of 24,000 active;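 active means inhibition above 50%; inconclusive means compound itself fluorescent, judged against control cell fluorescence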;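 further: 0% = Mn2+ stimulated cells lacking compound and 100% = ligand binding without Mn2+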
LNCaP diff act = LNCaP prostate cell differentiation activation. flow cytometry side scatter, 4 d. side scatter shift, % at 10 µM. 0.56% of 24,000 active. AID 795;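 active means side scatter shift above 30%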;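 further: androgen-responsive LNCaP prostate cancer cells in charcoal-stripped serum medium; percent of cells past a gate set so DMSO wells show 10% shift; higher shift means more granular cells and more differentiation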
The depositor's hits bear a star; ? = inconclusive; . = no result shown. Unless noted, no stated cut-off is given here; in the data, active means inhibition above about 30%; inconclusive means no clear call, values can overlap the other calls; inactive means below that.

SMILES	FPRL1 ligand	VLA-4 allo ag	Autofluor Jurkat	FPR binder	VLA-4 antagonist	LNCaP diff act
CCOC(=O)CSc1nnc(CNC(=O)c2cc(OC)c(OC)c(OC)c2)n1C	-2	1	0.99	2	15	7
COCCCN1C(=O)C(O)=C(C(=O)c2ccco2)C1c1ccccc1 (stereo unspecified)	1	.	.	43*	.	.
Cc1cccc(-c2nsc(SCC(=O)N3CCCC3)n2)c1	-4	-9	1.1	-2	15	24
COc1ccc(NC(=O)C2C(=O)NC3(C)CC2c2ccccc2O3)cc1 (stereo unspecified)	30*	1	1.1	12	-2	11
Cn1c(C(=O)N2CCN(c3ccccn3)CC2)cc2c(=O)n(C)c3ccccc3c21	-2	0	1.1	-4	-20	8
CCOC(=O)c1ccc(NC(=O)N2CCN(Cc3cccc(F)c3)CC2)cc1	-3	-6	1	-16	-2	16
CCOc1ccccc1Oc1c(C)oc2cc(OC(=O)c3ccco3)ccc2c1=O	-4	.	.	79*	.	.
Cc1nc2ccc(S(=O)(=O)NC(C(=O)NCc3ccco3)C(C)C)cc2s1 (stereo unspecified)	-5	-4	1	-9	-13	3
COc1ccc(/C(O)=C2\C(=O)C(=O)N(CCN(C)C)C2c2cccc(OC)c2OC)cc1 (stereo unspecified)	-13	.	.	-17	.	.
Cn1c(C(=O)NCCCN2CCCC2=O)cc2c(=O)n3ccccc3nc21	1	-4	1.2	5	1	7
CCOc1cc(C(=O)NCc2nnc(SCC(=O)OC)n2C)cc(OCC)c1OCC	75*	0	1	9	0	2
Nc1nc2n(n1)C(c1ccccc1Cl)CC(c1ccc(F)cc1)N2 (stereo unspecified)	-4	?	2.7*	1	?	3
Cc1ccc(C)c(/C(O)=C2/C(=O)C(=O)N(CCN3CCOCC3)C2c2ccc(C)o2)c1 (stereo unspecified)	-2	.	.	0	.	.
C/C(O)=c1/ccc2cccc3nc(C)nc1c23	-11	?	3.5*	-5	?	16
COc1ccc(-c2nc(C(N)=O)c3[nH]c(=O)n(-c4cccc(Cl)c4)c3n2)cc1OC	-9	?	4.5*	-8	?	7
CCC(C)(C(=O)NC1CCCC1)N(CC1CCCO1)C(=O)c1ccc2c(c1)OCO2 (stereo unspecified)	2	3	1	37*	3	4
CCOc1ccc(-n2nc(C(=O)N3CCOCC3)c3ccccc3c2=O)cc1	-4	5	0.96	-4	10	8
CCCOc1cccc(C2C(C(=O)c3ccc(C)o3)=C(O)C(=O)N2CCCN(C)C)c1 (stereo unspecified)	4	.	.	-6	.	.
O=C(NCc1ccco1)c1cccc(-c2nnc(-c3ccccc3)o2)c1	-2	-18	1.2	-4	8	10
CC1(C)SC2[C@H](NC(=O)C(NC(=O)N3CCNC3=O)c3ccccc3)C(=O)N2C1C(=O)O (stereo partly specified)	2	1	1	1	-26	0
COc1cc2c3c(c1)/C(=C1/SC(NC(C)=O)=NC1=O)C(=O)N3C(C)(C)C=C2C	11	7	1	30*	-5	8
CCOC(=O)CSc1nc2ccccc2n1C(=O)OCC	-8	?	2.8*	-4	?	20
CCOc1cccc2cc(-c3csc(NC(=O)CCC(=O)N4CCN(C)CC4)n3)c(=O)oc12	2	2	1	4	-36	1
O=C(CNCCC1=CCCCC1)Nc1ccccc1N1CCCCC1	7	0	1.2	-3	-4	12
O=C(C1=C(O)C(=O)N(CC2CCCO2)C1c1cccnc1)c1ccco1 (stereo unspecified)	-6	.	.	39*	.	.
SMILES	FPRL1 ligand	VLA-4 allo ag	Autofluor Jurkat	FPR binder	VLA-4 antagonist	LNCaP diff act
Cc1ccccc1-c1nc(CN2CCC(C(=O)NCCCN3CC(C)CC(C)C3)CC2)c(C)o1 (stereo unspecified)	3	3	1	1	1	75*
Cc1cc(/C=c2/sc3nc4ccccc4n3c2=O)c(C)n1-c1ccccn1	-19	?	3.7*	-13	?	14
CN1CC=C2C(C#N)=C(N)C(C#N)(C#N)C(c3cccc(Cl)c3Cl)C2C1 (stereo unspecified)	-8	?	2.7*	-4	?	4
Cc1cccn2c(=O)c3cc(C(=O)N4CCc5ccccc5C4)n(C)c3nc12	2	-3	1.2	-1	24	4
COCCNC(=O)C1CCCN(c2nn3c(=O)cc(C)nc3s2)C1 (stereo unspecified)	1	-2	1.1	-5	3	13
Cc1cccc(NC(=O)c2sc3nc(-c4ccccc4)cn3c2C)n1	-15	?	3.4*	-9	?	9
Cc1ccc(-n2nc(C(=O)NCc3ccco3)c3c4ccccc4n(C)c3c2=O)cc1	2	-12	0.87	0	30	8
O=S1(=O)C=C(Sc2nc3cc(Cl)ccc3o2)c2ccccc21	-44	?	9.6*	-20	?	25
Cn1c(=O)oc2cc(S(=O)(=O)N3CCC(C(=O)NCC4COc5ccccc5O4)CC3)ccc21 (stereo unspecified)	20	3	1	31*	-20	7
Cc1cccn2c(=O)c3cc(C(=O)NCc4ccccc4)c(=N)n(CCCN4CCOCC4)c3nc12	-2	?	1.1	4	?	58*
CCOc1ccc(C2C(C(=O)c3ccco3)=C(O)C(=O)N2Cc2cccnc2)cc1 (stereo unspecified)	5	.	.	50*	.	.
Cc1ccccc1-c1nc(CN2CCC(C(=O)NCCCN3CCCC3)CC2)c(C)o1	1	0	1	3	16	65*
CCOC(=O)CSc1nnc(CNC(=O)c2cc(OCC)c(OCC)c(OCC)c2)n1C	51*	11	0.92	-6	16	3
Cn1cccc1Cc1nnc(SCC(=O)Nc2ccc(Cl)cc2)n1-c1ccc(F)cc1	4	0	1	24	3	15
Cc1ccc(-c2nc(NC(=O)CSc3nnnn3-c3ccccc3)ns2)cc1	8	-16	1.2	0	51*	13
O=C(Nc1ccc(Cl)c(C(F)(F)F)c1)C1CCCN(S(=O)(=O)c2cnc[nH]2)C1 (stereo unspecified)	-4	?	1.3	-3	?	17
Cc1nc(C)c(C(=O)C2=C(O)C(=O)N(CCCn3ccnc3)C2c2ccc(Cl)cc2)s1 (stereo unspecified)	24	.	.	38*	.	.
Cc1ccc(C2/C(=C(/O)c3ccc(Cl)cc3)C(=O)C(=O)N2CC2CCCO2)o1 (stereo unspecified)	-2	.	.	60*	.	.
Cc1c(C(=O)Nc2ccccc2)sc2nc(-c3ccccc3)cn12	-4	-11	1.3	-6	74*	4

Assay outcomes (PubChem BioAssay)
